Measured values reported in the supplement of paper PMC6555819.

How the values were obtained:
Assay in all cases: PBM binding z-score (relative to random genomic background probes); higher = stronger binding; sequences stand for … in GC…GCGATTGACAGCGTAGAATGAAGG
[1] = system: FXR:RXRa (NR concentration 270 nM, RXRa partner concentration 90 nM)
Outline: (§1)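 Regression normalization was applied to scanned fluorescence from custom Agilent 4×180K protein-binding microarrays. Before scanning, arrays were incubated 1 h with ligand-free nuclear receptor dimers, and binding was detected with antibodies against each partner (one per run). Binding z-scores use the random background probes as reference.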

[2] = system: LXRa:RXRa (NR concentration 270 nM, RXRa partner concentration 90 nM)
Outline: as §1

[3] = system: LXRa homodimer (NR concentration 270 nM)
Outline: as §1

[4] = system: LXRb:RXRa (NR concentration 270 nM, RXRa partner concentration 90 nM)
Outline: as §1

[5] = system: LXRb homodimer (NR concentration 270 nM)
Outline: as §1

[6] = system: PPARa:RXRa (NR concentration 270 nM, RXRa partner concentration 90 nM)
Outline: as §1

[7] = system: PPARg:RXRa (NR concentration 180 nM, RXRa partner concentration 90 nM)
Outline: as §1

[8] = system: PPARg:RXRa 270nM:90nM, anti-RXR (NR concentration 270 nM, RXRa partner concentration 90 nM)
Outline: as §1

[9] = system: PPARg:RXRa 30nM:10nM, anti-RXR (NR concentration 30 nM, RXRa partner concentration 10 nM)
Outline: as §1

[10] = system: PPARg:RXRa 90nM:30nM, anti-RXR (NR concentration 90 nM, RXRa partner concentration 30 nM)
Outline: as §1

[11] = system: PPARg:RXRa DBDmut IVT, anti-RXR (DBD mutation: RXRa K156A/R161A, NR concentration 270 nM, RXRa partner concentration 90 nM)
Outline: as §1

[12] = system: PPARg:RXRa IVT, anti-PPARg (NR concentration 270 nM, RXRa partner concentration 90 nM)
Outline: as §1

[13] = system: PPARg DBDmut:RXRa IVT, anti-PPARg (DBD mutation: PPARg1 K132A/R137A, NR concentration 270 nM, RXRa partner concentration 90 nM)
Outline: as §1

[14] = system: PPARg DBDmut IVT, anti-PPARg (DBD mutation: PPARg1 K132A/R137A, NR concentration 270 nM)
Outline: as §1

[15] = system: PPARg homodimer (NR concentration 180 nM)
Outline: as §1

[16] = system: PXR:RXRa (NR concentration 270 nM, RXRa partner concentration 90 nM)
Outline: as §1

[17] = system: PXR homodimer (NR concentration 270 nM)
Outline: as §1

[18] = system: RARa:RXR (NR concentration 270 nM, RXRa partner concentration 90 nM)
Outline: as §1

[19] = system: RARa homodimer (NR concentration 270 nM)
Outline: as §1

[20] = system: RARb:RXRa (NR concentration 270 nM, RXRa partner concentration 90 nM)
Outline: as §1

Sequence	PBM binding z-score [1]	PBM binding z-score [2]	PBM binding z-score [3]	PBM binding z-score [4]	PBM binding z-score [5]	PBM binding z-score [6]	PBM binding z-score [7]	PBM binding z-score [8]	PBM binding z-score [9]	PBM binding z-score [10]	PBM binding z-score [11]	PBM binding z-score [12]	PBM binding z-score [13]	PBM binding z-score [14]	PBM binding z-score [15]	PBM binding z-score [16]	PBM binding z-score [17]	PBM binding z-score [18]	PBM binding z-score [19]	PBM binding z-score [20]
ATCGTAAGGTCGAAGGTGAGTATACCCACCCGAA	2.6	1.9	-0.314	1.71	0.36	3.41	3.62	3.7	1.42	3.36	-0.143	1.54	1.22	-0.311	1.79	1.87	-0.0484	3.33	0.0373	2.74
CAGCCTAGGTTAGGGCCAGTATAGGAGGAACGTT	-0.436	-0.473	-0.564	-0.633	-1.42	-0.175	0.211	-0.361	-0.521	-0.278	-0.289	-0.377	-1.05	-1.1	-1.26	-0.636	-0.655	-0.399	-0.834	0.516
CTTACTGGGCCAAGGTCATTGATCAGTCAAAGCA	3.38	3.5	1.27	3.15	0.239	4.7	6.21	5.67	3.67	5.42	6.43	6.49	1.83	1.71	2.67	3.89	1.48	4.38	0.236	3.38
CCTAGTTGGTCAGGAGGTGACACACCGGATATGA	0.076	0.0334	0.0506	0.214	-0.0582	1.17	1.04	1.33	0.0174	0.666	0.676	2.36	0.321	-0.109	1.41	0.171	0.895	0.496	0.818	1.25
TCTTGTAAATCAAGCAGGTTAAGAAAGCCTGAGT	0.618	0.47	-0.237	0.526	-0.289	0.845	-0.51	1.34	2.8	2.01	1.54	-0.000502	-0.116	0.31	-0.337	0.678	0.119	0.64	0.0275	0.495
ATACCAAGGTGATCGTGAGGCCGTTGATACTAAC	0.369	0.246	-0.0793	0.0516	-0.198	0.139	0.361	0.165	0.0132	0.0891	0.533	1.06	0.198	0.471	0.381	0.595	0.275	1.03	-0.0475	0.735
GCATATAGGTAATACAAGGTGAAACTCCGATTGT	1.27	2.79	0.554	0.988	-0.38	1.83	1.5	1.04	0.514	0.842	4.64	3.25	1.19	0.842	0.705	0.857	-0.379	1.52	0.524	0.667
AGAATGAGGTTAAGATCAGGGAGACAGAATACAT	2.07	1.66	0.293	1.69	-0.0325	3.31	2.15	2.29	0.947	1.62	3.04	2.59	1.8	0.747	0.955	1.26	0.933	1.95	0.709	1.91
CTACCACGGTGAACAAGGTCGTTGATTACTATTC	0.517	0.708	0.301	1.4	-0.058	1.28	0.357	0.508	-0.252	0.141	0.771	0.788	-0.025	-0.267	0.744	1.44	1.01	1.15	0.251	0.76
ACTATTAGTTGACTTAGGGCACCCGATACGACGC	-0.0668	-0.208	0.0685	-0.198	0.757	-0.213	0.894	0.204	0.268	0.525	0.28	0.339	1.12	1.59	0.282	-0.159	0.392	0.226	1.18	0.663
CCCAGTTGGTCAAGGTCACACACGCTATAGGTAC	4.07	4.03	2.72	3.8	0.738	4.18	3.3	3.56	1.14	2.57	1.74	3.31	2.05	0.443	4.04	4.46	3.52	4.63	2.32	4.24
ATATGTAGGTTACATCCGGGTCATTCAAGCTATG	2.46	4.38	1.74	3.45	0.746	4.7	6.29	5.22	2.73	4.53	7.38	7.61	3.54	2.95	2.2	3.81	1.61	4.07	0.831	2.43
CCTACTGGGCCAAAAAGGTCGTTGATGCCGATAA	0.402	0.901	0.0143	1.24	-0.786	2.45	1.08	1.81	0.344	1.24	3.16	2.91	-0.0977	-1.31	0.923	1.69	0.426	1.77	0.0186	1.48
ATCTCTAGGTAAGACTCAGTTCGGTGAAGAACGC	0.336	0.318	0.624	0.144	0.85	-0.0565	-0.0259	0.127	-0.00912	0.104	2.26	1.24	0.576	0.0505	0.778	0.179	0.754	0.0942	0.985	0.104
